# Experimental data published in PubChem BioAssay.
# The list shows a part of the results. Activity calls are given as the source filed them.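 How the source made its calls, unless noted: active means GFP response above 150% of the DMSO level; inconclusive means fewer than 70 events counted for a yeast strain; inactive means the rest.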
# Key:
# [1] = RPL19A-GFP modulators, yeast TOR pathway, confirmation, cell-based, S. cerevisiae, flow cytometry, cherry picks, mother/daughter gates (AID 2270;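 active means GFP response below 50% of the DMSO control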); conditions: S. cerevisiae RPL19A-GFP strain, 3 h, at 10 µM, stronger effect = lower value, 100 = same GFP as DMSO wells
# [2] = LAP4-GFP expression modulators in yeast, confirmation, cell-based, cherry picks, flow cytometry, mother/daughter gates (AID 2271;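 active means GFP response above 150% of the DMSO control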;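 further: ratio of sample to DMSO plate mean so 100% equals DMSO level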); conditions: S. cerevisiae LAP4-GFP strain, 3 h, at 10 µM, stronger effect = higher value, 100 means same as DMSO control
# [3] = modulators of MEP2-GFP levels in yeast, confirmation, S. cerevisiae, flow cytometry GFP, cherry picks (AID 2272;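 active means GFP response above 150% of the DMSO control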;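 further: ratio of well signal to plate DMSO mean so 100% equals DMSO level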); conditions: S. cerevisiae MEP2-GFP strain, 3 h, at 10 µM, stronger effect = higher value
# [4] = AGP1-GFP expression modulators, hit retest, confirmation, cell-based, flow cytometry, S. cerevisiae, cherry picks (AID 2273);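 further: median GFP channel fluorescence over the whole cell population gate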; conditions: S. cerevisiae AGP1-GFP strain, 3 h, at 10 µM
# [5] = modulators of CIT2-GFP expression in yeast, confirmation, S. cerevisiae, GFP fusion, cherry picks, mother/daughter gates (AID 2274); conditions: S. cerevisiae CIT2-GFP strain, flow cytometry, 3 h, at 10 µM, stronger effect = higher value
# [6] = compound autofluorescence in yeast s288c, dose response, artefact control for yeast TOR pathway GFP screen, s288c strain (AID 2757;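 active means fluorescence span over the dose series, or activity score, above about 33, limit read from the data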;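 further: thousands of bead-calibrated equivalent soluble fluorophore molecules from median cell fluorescence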); conditions: S. cerevisiae s288c, 520 nm autofluorescence, flow cytometry, 3 h; at 33 µM; stronger effect = higher value; zero means same as solvent-only cells
# [7] = inhibitors of CD8+ T cell-vesicle binding, pilot screen, LFA-1/ICAM-1 modulator project, MLPCN validation set, flow cytometry (AID 2523;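 active means response below a set limit, under 55% cells CD8-positive and vesicle-bound, and CD8 cells' 90th-percentile brightness under 279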;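 on vesicle binding response: mean PE anti-B7-1 fluorescence of CD8+ cells relative to row control; 100% = QL9-loaded vesicles with DMSO vehicle in the same plate row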); conditions: 2C mouse CD8+ T cells, at 7 µM, stronger effect = lower value; double positive events: measured here: CD8+/vesicle+ event percentage
# [8] = target: Integrin beta-1 (Homo sapiens) + Integrin alpha-4 (Homo sapiens) (UniProt P13612+P05556); assay: inhibition of HUTS-21 binding to VLA-4, pilot screen, VLA-4 allosteric modulator project, U937 cells, HUTS-21 mAb, flow cytometry, validation set (AID 2674;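 active means inhibition above 50%, about 3 SD of the validation set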;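 further: antibody binding induced by the VLA-4 ligand LDV present at three times its Kd; 0% = LDV ligand with antibody and no compound and 100% = antibody without LDV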); conditions: HUTS-21 LIBS mAb binding, at 6.7 µM, stronger effect = higher value, binding induced by LDV ligand
# Chain of Integrin beta-1 (Homo sapiens) + Integrin alpha-4 (Homo sapiens) (P05556 whole entry, looked up): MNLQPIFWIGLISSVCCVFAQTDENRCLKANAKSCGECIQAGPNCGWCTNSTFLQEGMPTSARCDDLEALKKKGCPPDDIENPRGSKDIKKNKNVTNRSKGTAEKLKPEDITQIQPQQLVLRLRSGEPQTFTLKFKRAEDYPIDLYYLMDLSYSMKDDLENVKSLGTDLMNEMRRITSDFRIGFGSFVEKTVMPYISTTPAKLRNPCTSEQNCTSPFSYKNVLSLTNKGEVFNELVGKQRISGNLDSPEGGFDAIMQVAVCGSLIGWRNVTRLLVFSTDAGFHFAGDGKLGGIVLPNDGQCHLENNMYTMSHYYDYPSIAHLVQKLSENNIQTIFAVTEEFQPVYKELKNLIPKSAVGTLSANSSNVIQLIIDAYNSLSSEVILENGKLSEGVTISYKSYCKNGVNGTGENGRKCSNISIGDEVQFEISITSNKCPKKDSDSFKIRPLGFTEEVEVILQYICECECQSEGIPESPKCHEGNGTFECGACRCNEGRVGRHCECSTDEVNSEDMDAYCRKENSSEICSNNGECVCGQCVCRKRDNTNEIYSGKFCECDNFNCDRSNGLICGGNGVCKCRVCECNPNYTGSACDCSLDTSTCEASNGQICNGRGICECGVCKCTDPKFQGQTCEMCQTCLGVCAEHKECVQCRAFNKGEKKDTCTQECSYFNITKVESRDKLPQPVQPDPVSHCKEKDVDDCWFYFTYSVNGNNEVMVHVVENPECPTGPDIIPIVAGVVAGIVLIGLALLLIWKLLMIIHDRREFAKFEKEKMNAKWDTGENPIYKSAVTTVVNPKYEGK
# Chain of Integrin beta-1 (Homo sapiens) + Integrin alpha-4 (Homo sapiens) (P13612 whole entry, looked up): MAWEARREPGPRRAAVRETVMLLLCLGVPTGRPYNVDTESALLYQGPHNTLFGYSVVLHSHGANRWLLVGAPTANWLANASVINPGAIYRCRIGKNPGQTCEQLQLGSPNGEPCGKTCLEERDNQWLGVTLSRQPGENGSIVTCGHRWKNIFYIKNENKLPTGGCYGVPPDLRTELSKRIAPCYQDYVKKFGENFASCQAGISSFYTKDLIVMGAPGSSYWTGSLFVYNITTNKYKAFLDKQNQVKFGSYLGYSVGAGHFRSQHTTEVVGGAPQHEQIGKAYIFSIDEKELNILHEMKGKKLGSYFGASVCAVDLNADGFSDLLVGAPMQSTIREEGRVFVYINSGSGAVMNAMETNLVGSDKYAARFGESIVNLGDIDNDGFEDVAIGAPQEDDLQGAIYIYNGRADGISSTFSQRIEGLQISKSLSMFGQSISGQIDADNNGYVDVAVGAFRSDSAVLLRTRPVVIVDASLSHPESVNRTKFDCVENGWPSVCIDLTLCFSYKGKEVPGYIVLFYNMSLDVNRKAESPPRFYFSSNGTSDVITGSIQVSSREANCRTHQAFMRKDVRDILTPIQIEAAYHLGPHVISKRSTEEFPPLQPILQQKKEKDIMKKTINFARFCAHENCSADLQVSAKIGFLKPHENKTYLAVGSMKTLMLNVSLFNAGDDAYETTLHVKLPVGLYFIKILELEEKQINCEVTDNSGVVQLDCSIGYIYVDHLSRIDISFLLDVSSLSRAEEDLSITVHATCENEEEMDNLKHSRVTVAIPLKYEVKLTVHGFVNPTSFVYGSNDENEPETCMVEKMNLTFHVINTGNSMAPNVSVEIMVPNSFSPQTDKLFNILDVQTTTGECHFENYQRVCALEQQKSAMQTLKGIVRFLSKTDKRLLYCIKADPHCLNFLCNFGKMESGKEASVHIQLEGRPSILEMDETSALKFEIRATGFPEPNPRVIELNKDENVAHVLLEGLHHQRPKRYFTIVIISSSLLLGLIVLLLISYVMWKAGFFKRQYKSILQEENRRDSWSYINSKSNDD
# [9] = superoxide lowering in aged yeast cells, pilot screen, validation compound set (AID 2706;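 active means superoxide response below 65% of plate, a cut near 3 SD across the whole screen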;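 further: yeast exposed to compound for one week at 30 degrees C before staining; 100% = mean of all compound wells on the same plate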); conditions: S. cerevisiae aging, superoxide DHE fluorescence; at 10 µM, stronger effect = lower value
# [10] = target: Beta-adrenergic receptor kinase 1 (Homo sapiens) (UniProt P25098); assay: GRK2 binders displacing RNA aptamer, biochemical, validation, human GRK2, bead flow cytometry (AID 488806;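 active means aptamer binding inhibition above 30%, about 3 SD of noise from non-fluorescent compounds; inactive means inhibition at or below 30%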); conditions: bead-bound GRK2, FAM-aptamer displacement, at 10 µM, stronger effect = higher value
# Chain of Beta-adrenergic receptor kinase 1 (Homo sapiens) (P25098 whole entry, looked up): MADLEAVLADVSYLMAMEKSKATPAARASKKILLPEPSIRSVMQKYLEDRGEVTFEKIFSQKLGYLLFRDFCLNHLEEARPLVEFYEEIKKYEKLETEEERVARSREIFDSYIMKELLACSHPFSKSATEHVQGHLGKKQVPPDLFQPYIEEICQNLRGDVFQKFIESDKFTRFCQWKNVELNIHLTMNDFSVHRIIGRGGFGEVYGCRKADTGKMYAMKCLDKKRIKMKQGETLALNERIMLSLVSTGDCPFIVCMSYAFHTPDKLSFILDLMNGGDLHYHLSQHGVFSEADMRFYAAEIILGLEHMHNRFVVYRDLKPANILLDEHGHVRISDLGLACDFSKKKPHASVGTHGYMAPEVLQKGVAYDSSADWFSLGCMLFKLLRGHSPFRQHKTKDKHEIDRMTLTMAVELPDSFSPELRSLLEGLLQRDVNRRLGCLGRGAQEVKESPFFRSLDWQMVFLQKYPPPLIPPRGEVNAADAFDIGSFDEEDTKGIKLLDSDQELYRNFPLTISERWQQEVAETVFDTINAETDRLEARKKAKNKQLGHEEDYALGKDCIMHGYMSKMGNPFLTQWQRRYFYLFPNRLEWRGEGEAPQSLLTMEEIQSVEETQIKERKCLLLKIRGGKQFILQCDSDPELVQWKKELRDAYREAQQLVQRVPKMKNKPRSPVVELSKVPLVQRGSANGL
# [11] = target: Beta-2 adrenergic receptor (Homo sapiens) (UniProt P07550); assay: beta2AR agonists driving receptor internalization, pilot screen, cell-based, FAP fluorogen, flow cytometry, validation set (AID 504459;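 active means percent response above 42, roughly 3 SD of non-fluorescent test compounds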;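 further: agonist-driven loss of surface beta2AR via internalization measured by FAP dye flow cytometry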); conditions: Am2.2-beta2AR cells, FAP surface receptor flow cytometry; at 10 µM; stronger effect = higher value
# Chain of Beta-2 adrenergic receptor (Homo sapiens) (P07550 whole entry, looked up): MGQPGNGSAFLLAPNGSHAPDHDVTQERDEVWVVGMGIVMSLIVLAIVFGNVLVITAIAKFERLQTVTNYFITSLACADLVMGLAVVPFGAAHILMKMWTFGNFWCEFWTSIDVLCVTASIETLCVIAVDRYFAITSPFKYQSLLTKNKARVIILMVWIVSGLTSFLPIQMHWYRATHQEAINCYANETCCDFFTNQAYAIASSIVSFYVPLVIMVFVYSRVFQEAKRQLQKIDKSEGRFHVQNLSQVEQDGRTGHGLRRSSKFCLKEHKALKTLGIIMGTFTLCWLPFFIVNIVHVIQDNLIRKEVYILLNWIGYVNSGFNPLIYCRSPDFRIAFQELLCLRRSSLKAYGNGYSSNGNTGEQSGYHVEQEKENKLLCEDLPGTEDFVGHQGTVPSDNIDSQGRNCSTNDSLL
# [12] = target: AP-2 complex subunit beta (Homo sapiens) (UniProt P63010); assay: inhibitors of arrestin peptide binding to AP2, pilot screen, biochemical, validation set, GST-AP2 beads, flow cytometry (AID 504541;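 active means inhibition above 54%, about 3 SD of non-fluorescent compounds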;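 further: AP2 carries R879A mutation and is captured from E. coli lysate; bead-bound FITC arrestin peptide fluorescence measuring arrestin peptide binding to AP2; 0% = DMSO wells and 100% = excess unlabeled arrestin peptide control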); conditions: FITC arrestin peptide, at 10 µM, stronger effect = higher value, AP2 beta2 appendage fragment, R879A mutant
# Chain of AP-2 complex subunit beta (Homo sapiens) (P63010 whole entry, looked up, the tested form may be a part, one chain of several): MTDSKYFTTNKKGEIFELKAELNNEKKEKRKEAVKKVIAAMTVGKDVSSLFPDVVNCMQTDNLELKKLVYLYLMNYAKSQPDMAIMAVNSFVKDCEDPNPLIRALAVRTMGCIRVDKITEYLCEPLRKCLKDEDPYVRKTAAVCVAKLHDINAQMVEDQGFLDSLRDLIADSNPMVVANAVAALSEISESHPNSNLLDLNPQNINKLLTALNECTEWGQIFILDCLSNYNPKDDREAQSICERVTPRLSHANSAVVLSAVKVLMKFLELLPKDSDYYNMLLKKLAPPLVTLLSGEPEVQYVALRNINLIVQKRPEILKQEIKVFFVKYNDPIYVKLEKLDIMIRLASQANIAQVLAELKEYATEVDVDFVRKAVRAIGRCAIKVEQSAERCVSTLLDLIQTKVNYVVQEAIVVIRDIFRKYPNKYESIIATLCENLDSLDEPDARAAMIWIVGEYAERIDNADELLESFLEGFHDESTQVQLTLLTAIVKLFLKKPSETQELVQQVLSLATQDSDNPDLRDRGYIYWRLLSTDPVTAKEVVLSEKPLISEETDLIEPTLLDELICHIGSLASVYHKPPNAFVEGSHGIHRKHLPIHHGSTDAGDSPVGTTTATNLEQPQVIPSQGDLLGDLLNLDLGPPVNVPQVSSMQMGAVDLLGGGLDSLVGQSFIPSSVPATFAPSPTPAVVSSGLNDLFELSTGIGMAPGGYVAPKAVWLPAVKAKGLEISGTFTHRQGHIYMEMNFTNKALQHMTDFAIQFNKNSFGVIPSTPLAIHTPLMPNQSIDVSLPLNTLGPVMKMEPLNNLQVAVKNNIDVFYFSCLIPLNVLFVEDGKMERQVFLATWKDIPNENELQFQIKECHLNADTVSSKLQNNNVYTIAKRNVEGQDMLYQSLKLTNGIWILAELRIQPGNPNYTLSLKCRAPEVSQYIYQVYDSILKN
# [13] = yeast V-ATPase proton transport modulators, S. cerevisiae, pHLuorin, HTS validation (AID 504600; in the data active means response above about 15%;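 further: plate controls were DMSO for no effect and reference compound for full effect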); conditions: S. cerevisiae pHLuorin cytosolic pH, at 10 µM, stronger effect = higher value
# [14] = system: anti-desmoglein-3 scFv antibody binding to human DSG3; assay: inhibitors of anti-DSG3 scFv binding to DSG3, pilot screen, biochemical, validation compound set, bead-based, flow cytometry (AID 588368;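 active means binding below the plate cutoff, the plate median minus 3 SD, with a reading above zero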;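 further: signal is the median channel fluorescence of bead-bound GFP antibody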); conditions: Protein G beads, DSG3-Fc, scFv-GFP binding, at 10 µM, stronger effect = lower value
# [15] = inhibitors of fungal efflux pumps CDR1, CDR2, MDR1, pilot screen, validation compound set, multiplex, phenotypic (AID 588506;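 active means efflux inhibition above 0.42, the validation set average plus 4 SD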;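 further: Nile Red retained in cells so higher fluorescence means more efflux inhibition; 0 = negative control wells and 1 = enniatin B 25 µM full block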); conditions: S. cerevisiae pump-expressing triplex, Nile Red efflux flow cytometry; at 10 µM; stronger effect = higher value; the pumps come from Candida albicans
# [16] = target: ATP-binding cassette sub-family B member 6 (Homo sapiens) (UniProt Q9NP58); assay: ABCB6 transporter inhibitors, pilot screen, K562-ABCB6 cells, flow cytometry, validation set (AID 588550;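 active means inhibition above the screen-wide mean plus 3 SD, about 51%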;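 further: 0% = DMSO wells and 100% = benzethonium chloride 70 µM positive control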); conditions: K562-ABCB6 porphyrin accumulation, 1 h, at 10 µM, stronger effect = higher value
# Chain of ATP-binding cassette sub-family B member 6 (Homo sapiens) (Q9NP58 whole entry, looked up): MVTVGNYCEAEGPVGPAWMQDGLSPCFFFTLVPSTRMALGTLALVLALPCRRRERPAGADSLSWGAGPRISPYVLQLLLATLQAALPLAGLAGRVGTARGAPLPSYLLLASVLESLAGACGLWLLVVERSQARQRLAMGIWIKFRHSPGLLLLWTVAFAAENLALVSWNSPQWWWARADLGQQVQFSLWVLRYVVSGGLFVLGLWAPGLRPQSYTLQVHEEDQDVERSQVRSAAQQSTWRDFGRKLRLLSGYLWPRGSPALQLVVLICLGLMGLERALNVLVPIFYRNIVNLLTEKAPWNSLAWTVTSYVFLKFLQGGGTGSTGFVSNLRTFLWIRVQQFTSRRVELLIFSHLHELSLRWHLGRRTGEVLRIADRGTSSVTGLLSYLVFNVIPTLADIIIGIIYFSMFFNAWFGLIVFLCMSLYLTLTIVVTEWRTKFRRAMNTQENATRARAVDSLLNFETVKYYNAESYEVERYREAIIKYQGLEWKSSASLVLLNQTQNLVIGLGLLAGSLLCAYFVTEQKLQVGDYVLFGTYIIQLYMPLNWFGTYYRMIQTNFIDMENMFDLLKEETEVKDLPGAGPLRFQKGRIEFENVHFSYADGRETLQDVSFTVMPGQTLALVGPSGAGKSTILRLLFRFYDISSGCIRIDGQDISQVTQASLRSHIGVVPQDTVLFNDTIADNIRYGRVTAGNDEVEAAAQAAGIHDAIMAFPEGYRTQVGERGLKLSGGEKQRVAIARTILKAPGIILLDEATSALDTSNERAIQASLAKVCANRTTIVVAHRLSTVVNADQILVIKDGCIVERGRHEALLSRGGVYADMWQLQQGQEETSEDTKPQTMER
# [17] = promoters of myeloid differentiation in arrested cells, primary screen, cell-based, GFP/MAC1 double positive, flow cytometry, validation set (AID 588685;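 active means differentiation response of at least 50%, scaled between solvent and reference control, from cells with both markers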;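 further: compound exposure lasts four days before antibody staining and flow analysis; 0% = DMSO wells and 100% = 5 µM fulvestrant positive control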); conditions: ER-HoxA9 marrow cells, stronger effect = higher value, normalized: vehicle 0, fulvestrant 100
# [18] = measured here: daughter cell gate
# [19] = measured here: mother cell gate
# [20] = measured here: mother cell gate response
# [21] = measured here: daughter cell gate response
smiles,measurement,setting,value
Cc1c(/C=N/Nc2ccc(C(=O)O)cc2)c2ccccc2n1C,GFP response vs DMSO,[1],96.2% (inactive)
same,GFP response vs DMSO,[1]; [18],91.3%
same,GFP response vs DMSO,[1]; [19],95.8%
same,GFP response relative to DMSO,[2],105% (inactive)
same,GFP response vs DMSO,[3],103% (inactive)
same,"GFP response, % of DMSO",[4],95.5% (inactive)
same,"GFP response, % of DMSO",[5],91.7% (inactive)
same,"GFP response, % of DMSO",[5]; [18],81.6%
same,"GFP response, % of DMSO",[5]; [19],82.6%
Cc1ccc(C2CCN(C(=S)Nc3cccc(Cl)c3)C2)cc1 (stereo unspecified),GFP response vs DMSO,[1],96.2% (inactive)
same,GFP response vs DMSO,[1]; [18],95.7%
same,GFP response vs DMSO,[1]; [19],97.4%
same,GFP response relative to DMSO,[2],119% (inactive)
same,GFP response vs DMSO,[3],97.5% (inactive)
same,"GFP response, % of DMSO",[4],93.2% (inactive)
same,"GFP response, % of DMSO",[5],92.1% (inactive)
same,"GFP response, % of DMSO",[5]; [18],90.9%
same,"GFP response, % of DMSO",[5]; [19],95.6%
O=C(O)CCC(=O)OCC1CCCCC1,GFP response vs DMSO,[1],96.7% (inactive)
same,GFP response vs DMSO,[1]; [18],97.6%
same,GFP response vs DMSO,[1]; [19],95.6%
same,GFP response relative to DMSO,[2],104% (inactive)
same,GFP response vs DMSO,[3],103% (inactive)
same,"GFP response, % of DMSO",[4],99.3% (inactive)
same,"GFP response, % of DMSO",[5],98.6% (inactive)
same,"GFP response, % of DMSO",[5]; [18],95.8%
same,"GFP response, % of DMSO",[5]; [19],94.9%
O=C1C=C(c2ccc(Cl)cc2)C(=O)N1Nc1ccccc1,GFP response vs DMSO,[1],61.9% (inactive)
same,GFP response vs DMSO,[1]; [18],89.1%
same,GFP response vs DMSO,[1]; [19],51.9%
same,GFP response relative to DMSO,[2],96.2% (inactive)
same,GFP response relative to DMSO,[2]; [20],81.9%
same,GFP response vs DMSO,[3],113% (inactive)
same,"GFP response, % of DMSO",[4],102% (inactive)
same,"GFP response, % of DMSO",[5],66.5% (inactive)
same,"GFP response, % of DMSO",[5]; [18],99.7%
same,"GFP response, % of DMSO",[5]; [19],53.7%
same,fluorescence change (kMESF span),[6],0.3 (inactive)
CCc1nnc(NC(=O)c2nc(S(=O)(=O)Cc3ccccc3)ncc2Cl)s1,GFP response vs DMSO,[1],94.9% (inactive)
same,GFP response vs DMSO,[1]; [18],95.9%
same,GFP response vs DMSO,[1]; [19],91.4%
same,GFP response relative to DMSO,[2],98.9% (inactive)
same,GFP response vs DMSO,[3],103% (inactive)
same,"GFP response, % of DMSO",[4],97.3% (inactive)
same,"GFP response, % of DMSO",[5],101% (inactive)
same,"GFP response, % of DMSO",[5]; [18],103%
same,"GFP response, % of DMSO",[5]; [19],97.1%
CCC(=O)Nc1ccc(NC(=O)c2cc3ccccc3o2)c(OC)c1,GFP response vs DMSO,[1],100% (inactive)
same,GFP response relative to DMSO,[2],94.4% (inactive)
same,GFP response relative to DMSO,[2]; [21],95.9%
same,GFP response relative to DMSO,[2]; [20],96.2%
same,GFP response vs DMSO,[3],101% (inactive)
same,"GFP response, % of DMSO",[4],100% (inactive)
same,"GFP response, % of DMSO",[5],94.4% (inactive)
same,"GFP response, % of DMSO",[5]; [18],95.6%
same,"GFP response, % of DMSO",[5]; [19],88.2%
CCCc1nn(C)c2c1C(c1cccnc1)C(C#N)=C(N)O2 (stereo unspecified),GFP response vs DMSO,[1],101% (inactive)
same,GFP response vs DMSO,[1]; [18],106%
same,GFP response relative to DMSO,[2],97.4% (inactive)
same,GFP response vs DMSO,[3],97.8% (inactive)
same,"GFP response, % of DMSO",[4],98.3% (inactive)
same,"GFP response, % of DMSO",[5],111% (inactive)
CCOC(=O)C(C(=O)OCC)C(C(=O)OCC)N1CCOCC1 (stereo unspecified),GFP response vs DMSO,[1],74.1% (inactive)
same,GFP response vs DMSO,[1]; [19],61.4%
same,GFP response relative to DMSO,[2],182% (active)
same,GFP response relative to DMSO,[2]; [21],158%
same,GFP response relative to DMSO,[2]; [20],165%
same,GFP response vs DMSO,[3],108% (inactive)
same,"GFP response, % of DMSO",[4],90.2% (inactive)
same,"GFP response, % of DMSO",[5],86.1% (inactive)
same,"GFP response, % of DMSO",[5]; [18],105%
same,"GFP response, % of DMSO",[5]; [19],72.5%
COc1ccc(C2C3=C(CCCC3=O)N(CC(=O)O)C3=C2C(=O)CCC3)cc1Cl,GFP response vs DMSO,[1],102% (inactive)
same,GFP response vs DMSO,[1]; [18],99%
same,GFP response vs DMSO,[1]; [19],98.5%
same,GFP response relative to DMSO,[2],93.8% (inactive)
same,GFP response vs DMSO,[3],100% (inactive)
same,"GFP response, % of DMSO",[4],104% (inactive)
same,"GFP response, % of DMSO",[5],111% (inactive)
same,"GFP response, % of DMSO",[5]; [18],111%
same,"GFP response, % of DMSO",[5]; [19],111%
COc1cccc(/C(C)=N/NC(=O)c2ccc(N(C)C)cc2)c1,GFP response vs DMSO,[1],99.7% (inactive)
same,GFP response vs DMSO,[1]; [18],96.5%
same,GFP response vs DMSO,[1]; [19],99.7%
same,GFP response relative to DMSO,[2],93% (inactive)
same,GFP response vs DMSO,[3],99.5% (inactive)
same,"GFP response, % of DMSO",[4],98.9% (inactive)
same,"GFP response, % of DMSO",[5],102% (inactive)
same,"GFP response, % of DMSO",[5]; [18],102%
same,"GFP response, % of DMSO",[5]; [19],89.8%
O=C(c1cccc(COc2ccc(Cl)cc2Cl)c1)N1CCN(c2ccccn2)CC1,GFP response vs DMSO,[1],80% (inactive)
same,GFP response vs DMSO,[1]; [18],83.6%
same,GFP response relative to DMSO,[2],114% (inactive)
same,GFP response relative to DMSO,[2]; [21],107%
same,GFP response relative to DMSO,[2]; [20],117%
same,GFP response vs DMSO,[3],103% (inactive)
same,"GFP response, % of DMSO",[4],86.6% (inactive)
same,"GFP response, % of DMSO",[5],95.9% (inactive)
same,"GFP response, % of DMSO",[5]; [18],90.2%
same,"GFP response, % of DMSO",[5]; [19],95.6%
Oc1ccc(COCc2ccccc2)c2cccnc12,GFP response vs DMSO,[1],98% (inactive)
same,GFP response vs DMSO,[1]; [19],93.8%
same,GFP response relative to DMSO,[2],149% (inactive)
same,GFP response relative to DMSO,[2]; [21],138%
same,GFP response relative to DMSO,[2]; [20],152%
same,GFP response vs DMSO,[3],114% (inactive)
same,"GFP response, % of DMSO",[4],98.6% (inactive)
same,"GFP response, % of DMSO",[5],95.8% (inactive)
same,"GFP response, % of DMSO",[5]; [18],101%
same,"GFP response, % of DMSO",[5]; [19],91.5%
same,double positive events,[7],65.9%
same,vesicle binding response,[7],129% (inactive)
same,inhibition,[8],-0.43% (inactive)
same,superoxide response (% of plate),[9],75.4% (inactive)
same,aptamer binding inhibition,[10],0% (inactive)
same,response,[11],-7.8% (inactive)
same,inhibition,[12],-1% (inactive)
same,response,[13],2.93% (inactive)
same,binding (% of control),[14],101% (inactive)
same,efflux inhibition (fraction of control),[15],0.12 (inactive)
same,inhibition,[16],1% (inactive)
same,differentiation response,[17],40.8% (inactive)
CCCc1[nH]nc2c1C(c1ccc(OC(=O)N3CCOCC3)c(OC)c1)C(C#N)=C(N)O2 (stereo unspecified),GFP response vs DMSO,[1],100% (inactive)
same,GFP response vs DMSO,[1]; [18],101%
same,GFP response vs DMSO,[1]; [19],95.4%
same,GFP response relative to DMSO,[2],102% (inactive)
same,GFP response vs DMSO,[3],100% (inactive)
same,"GFP response, % of DMSO",[4],97.8% (inactive)
same,"GFP response, % of DMSO",[5],97.8% (inactive)
same,"GFP response, % of DMSO",[5]; [18],89.9%
same,"GFP response, % of DMSO",[5]; [19],97.7%
